HPGD block: HPGD (human) dehydrogenase inhibition; 150,000 compounds, 4.3% hits; Potency, µM, actives largely listed as inhibitors; AID 894; purified HPGD, NADH fluorescence kinetic, PGE2 substrate; P15428; active means well fitted inhibition curve with a large enough effect, not every such curve was filed as active; inconclusive means small, poorly fitted or top-dose-only effect, or another doubt; inactive means no such curve, though single readings can be large or run the other way
Target sequence (P15428 whole entry, looked up): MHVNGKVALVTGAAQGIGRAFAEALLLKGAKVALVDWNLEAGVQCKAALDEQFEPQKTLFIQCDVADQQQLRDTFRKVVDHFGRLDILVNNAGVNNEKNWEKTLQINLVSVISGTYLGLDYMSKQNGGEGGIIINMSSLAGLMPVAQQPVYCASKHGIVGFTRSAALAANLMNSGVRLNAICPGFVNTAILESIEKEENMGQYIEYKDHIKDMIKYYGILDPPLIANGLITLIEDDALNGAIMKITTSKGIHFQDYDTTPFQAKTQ
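NADH formation kinetics: reaction with 30 uM PGE2 and 1 mM NAD+ (final), 20 nM enzyme, Tris-HCl pH 8 with Tween 20, after 15 min compound preincubation at room temperature. Fluorescence change, last versus first of five reads.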
Lamin A splicing: changes lamin A minigene splicing in HeLa cells; HeLa LMNA splicing GFP/RFP minigene ratio, 48 h; 200,000 compounds, 0.01% hits; Potency, µM (series often up to 46.1 µM), hits mostly inhibitors; active means well fitted inhibition curve with a large enough effect in the signal ratio, with a control signal flat, not every such curve was filed as active; inconclusive means small, poorly fitted or top-dose-only effect, or effect the other way, or a change in a side signal; the % refers to the signal ratio
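Read-out is the ratio of GFP to DsRed2 object intensity, acquired by 488 nm laser-scanning cytometry on HeLa lamin A-EGFP minigene reporter cells. Compound incubation 48 hrs at 37 °C in Opti-MEM with 2% FBS; DMSO 0.5% final.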
ALDH1A1 inh: ALDH1A1 (human) enzyme inhibition. P00352. Purified ALDH1A1, NADH fluorescence, propionaldehyde substrate. Potency, µM (highest dose often 75.3 µM), hits mostly inhibitors. 220,000 compounds, 7.3% hits. AID 1030; active means well fitted inhibition curve with a large enough effect, not every such curve was filed as active; inconclusive means small, poorly fitted or top-dose-only effect, or another doubt; inactive means no such curve, though single readings can be large or run the other way
HttQ103 aggreg: mutant huntingtin aggregation inhibition. Potency, µM (titrated, usually from 46.1 µM), actives largely listed as inhibitors. PC12 HttQ103-GFP aggregates, Acumen cytometry, 40 h. 220,000 compounds, 1.1% hits; further: nearly all actives have a fitted effect of over 60% in size
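Using laser scanning cytometry, GFP-positive aggregates were counted after lysis of PC12 cells induced with 100 nM tebufenozide to express HTT exon 1 Q103–GFP. Compounds were tested in titration.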
HTT ATP protect: cytoprotection in Huntington HTT-Q103 PC12 cell model; PC12 HTT-Q103 induced, cytoprotection, ATP luminescence, 40 h; Potency, µM (doses to about 56.4 µM), actives largely listed as activators; 230,000 compounds, 0.14% hits; AID 1471; further: nearly all actives have a fitted effect of over 45% in size
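Cells were plated at 1500 per well in phenol red-free DMEM with 5% equine and 5% calf serum. Tebufenozide (100 nM final) and compounds were added, then ATPlite reagent, and luminescence was read.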
Hits are given with their value; [ ] = remark or other dose. This is a sample that favours compounds with a hit; in the whole collection about 8.8% have one here. Unless noted, the call rests on the fitted dose curve; in most records, active means well fitted curve in the direction sought with a large enough effect; inconclusive means small, poorly fitted or top-dose-only effect, or another doubt; inactive means no such curve, though single readings can be large; an effect the other way counts as inactive or inconclusive.

`O=C(NNc1ccccc1[N+](=O)[O-])Nc1ccccc1` gave HPGD block inactive, Lamin A splicing inactive, ALDH1A1 inh inconclusive, HttQ103 aggreg inactive and HTT ATP protect inactive.
Cc1ccccc1Nc1ncnc2c1cnn2-c1ccccc1 was read as HPGD block inactive, Lamin A splicing inconclusive, ALDH1A1 inh inactive, HttQ103 aggreg inconclusive and HTT ATP protect inactive[10 µM].
Screening COc1cc(OC)cc(C(=O)NCC(c2cccs2)S(=O)(=O)c2ccc(F)c(C)c2)c1 (stereo not given) returned Lamin A splicing inactive.
For CCOC(=O)CSc1nc2c(sc(=S)n2-c2ccccc2)c(=O)[nH]1 the results were HPGD block 20µM, Lamin A splicing inactive, ALDH1A1 inh inactive and HttQ103 aggreg inactive.
For NC(=O)Cn1c2[n+](c3ccccc31)CC(O)CS2 (stereo not given) the results were HPGD block inactive, Lamin A splicing inactive, ALDH1A1 inh 11µM, HttQ103 aggreg inactive and HTT ATP protect inactive.
For COc1ccc(-c2csc3ncn(-c4ccccc4)c(=O)c23)cc1OC the results were ALDH1A1 inh 7.9µM, HttQ103 aggreg inactive[9.22 µM] and HTT ATP protect inactive[10 µM].
For Cc1oc(-c2cccc(Cl)c2)nc1CSc1nc2ncccc2[nH]1 the results were Lamin A splicing inactive.
For CCCOc1ccc(N2C(=O)CC(N(CCc3ccc(OC)c(OC)c3)C(=S)Nc3ccccc3)C2=O)cc1 (stereo not given) the results were HPGD block inactive, Lamin A splicing inconclusive, ALDH1A1 inh 25µM, HttQ103 aggreg inactive and HTT ATP protect inactive[1.9 µM].
`Cc1ccccn1` gave HttQ103 aggreg inactive and HTT ATP protect inactive.
Screening Cc1cccc(N2CCN(C(=O)c3ccc4c(c3)N(Cc3cccc(Cl)c3)C(=O)c3ccccc3S4=O)CC2)c1C (stereo not given) returned Lamin A splicing inactive.
Screening Cc1cccc(C)c1OCCNC(=O)CCC(=O)c1ccccc1 returned HPGD block inactive, Lamin A splicing inactive, ALDH1A1 inh inactive, HttQ103 aggreg inactive and HTT ATP protect inactive[10 µM].
`CC1Cc2ccccc2N1c1ncnc2nc[nH]c12` (stereo not given) gave HPGD block inactive, Lamin A splicing inconclusive, ALDH1A1 inh inactive, HttQ103 aggreg 11.2µM and HTT ATP protect inactive.
Screening CC(C)(C)SCCNC(=O)c1ccc(Cl)c([N+](=O)[O-])c1 returned HPGD block 28µM, Lamin A splicing inactive, ALDH1A1 inh inconclusive, HttQ103 aggreg inactive and HTT ATP protect inactive[10 µM].
Cn1c(SCC(=O)c2ccc3c(c2)NC(=O)CO3)nc2ccccc21 was read as ALDH1A1 inh inactive, HttQ103 aggreg inactive[9.22 µM] and HTT ATP protect inactive.
Nc1cccn2c(-c3ccc(Cl)c(Cl)c3)cnc12 was read as Lamin A splicing inactive, ALDH1A1 inh 25µM, HttQ103 aggreg inactive and HTT ATP protect inactive[10 µM].
`CCOC(=O)CSc1nc2c(sc(=S)n2-c2ccc(OCC)cc2)c(=O)[nH]1` gave ALDH1A1 inh inconclusive, HttQ103 aggreg inactive and HTT ATP protect inactive.
Cc1ccc(S(=O)(=O)N2CCC(C(=O)OCc3ccc([N+](=O)[O-])cc3)CC2)cc1 was read as HPGD block inactive, Lamin A splicing inactive, ALDH1A1 inh inactive and HttQ103 aggreg inactive.
Screening CNC(=S)N/N=C(\C)c1cccc([N+](=O)[O-])c1 returned HPGD block inactive, Lamin A splicing inactive, ALDH1A1 inh 12.6µM, HttQ103 aggreg inactive and HTT ATP protect inactive[1.9 µM].
For O=C(CSc1nccn1-c1cccc(Cl)c1)NC1CCCC1 the results were HPGD block 16µM, Lamin A splicing inactive, ALDH1A1 inh inactive, HttQ103 aggreg inactive and HTT ATP protect inactive.
`CC(=O)Oc1cc(OC(C)=O)c2c(=O)cc(-c3ccc(OC(C)=O)c(OC(C)=O)c3)oc2c1` gave HPGD block inactive, ALDH1A1 inh inactive and HTT ATP protect inactive[1.9 µM].
Cc1cc(C(C)(C)C)nc2[nH]n(-c3ccccc3)c(=O)c12 was read as HPGD block 16µM, Lamin A splicing inactive, ALDH1A1 inh inactive, HttQ103 aggreg inactive and HTT ATP protect inactive.
COC(=O)CNc1nc(C2CC2)nc2c1nnn2Cc1ccccc1Cl was read as HPGD block inactive, Lamin A splicing inactive, ALDH1A1 inh 1.6µM, HttQ103 aggreg inactive and HTT ATP protect inactive[10 µM].
`COc1cc(C(=O)CCN2CCC(c3ccccc3)C2)cc(OC)c1OC` (stereo not given) gave HPGD block inactive, Lamin A splicing inactive, ALDH1A1 inh 0.0398µM, HttQ103 aggreg inconclusive and HTT ATP protect inconclusive.
Screening O=c1c(N2CCc3ccccc3C2)csc2ccc(F)cc12 returned Lamin A splicing inactive.
C/C(=N\Nc1cc(C)nc(-c2ccccc2O)n1)c1ccccc1 was read as ALDH1A1 inh inactive.
Screening Cc1ccc(C(C2C(=O)CC(C)(C)CC2=O)C2C(=O)CC(C)(C)CC2=O)s1 returned HPGD block 2.82µM, Lamin A splicing inconclusive, ALDH1A1 inh 7.08µM, HttQ103 aggreg inactive and HTT ATP protect inactive.
Screening Cc1cccc(N2NC(=O)/C(=C/c3ccc(-c4ccc(Cl)c(C(=O)O)c4)o3)C2=O)c1 returned ALDH1A1 inh inconclusive, HttQ103 aggreg inactive and HTT ATP protect inactive.
Cc1csc(SCC(=O)NCCc2ccc(Cl)cc2Cl)n1 was read as HPGD block 28.2µM, Lamin A splicing inactive, ALDH1A1 inh inactive, HttQ103 aggreg inactive and HTT ATP protect inactive[10 µM].
Screening O=C(c1sc2ccccc2c1Cl)N1CCN(c2ccc(F)cc2)CC1 returned HPGD block inactive, Lamin A splicing inactive, ALDH1A1 inh inconclusive, HttQ103 aggreg inactive and HTT ATP protect inactive.
For CCCn1ncc(CN2CCC(N3CCC(C(=O)N4CCOCC4)CC3)CC2)c1C the results were Lamin A splicing inactive and ALDH1A1 inh inactive.
`CCCCC/C=C\C[C@@H](O)/C=C/C=C\C/C=C\CCCC(=O)O` gave HPGD block inactive, ALDH1A1 inh inactive and HTT ATP protect inactive.
Screening CCOc1ccc(CNC(=O)Cn2nc(C)c3nn(-c4ccc(Cl)cc4)c(C)c3c2=O)cc1 returned Lamin A splicing inactive.
`CC(=O)Nc1ccc(NC(=O)c2ccc(-n3c(C)ccc3C)cc2)cc1` gave HPGD block 25.1µM, Lamin A splicing inactive, ALDH1A1 inh 22.4µM, HttQ103 aggreg inactive and HTT ATP protect inactive[10 µM].
Screening COc1ccc(-c2cc(=O)oc3cc(OCC(C)=O)ccc23)cc1 returned HPGD block 31.6µM, Lamin A splicing inconclusive, ALDH1A1 inh inconclusive and HttQ103 aggreg inactive.
For CCCCNC(=O)CSc1cc(=O)n(C)c2ccccc12 the results were HPGD block 14µM, Lamin A splicing inactive, ALDH1A1 inh inactive, HttQ103 aggreg inactive and HTT ATP protect inactive[10 µM].
